B1: PhoQ; a variant is named by its letters at X, in order, P23837 (parent)
chain: MKKLLRLFFPLSLRVRFLLATAAVVLVLSLAYGMVALIGYSVSFDKTTFRLLRGESNLFYTLAKWENNKLHVELPENIDKQSPTMTLIYDENGQLLWAQRDVPWLMKMIQPDWLKSNGFHEIEADVNDTSLLLSGDHSIQQQLQEVREDDDDAEMTHSVAVNVYPATSRMPKLTIVVVDTIPVELKSSYMVWSWFIYVLSANLLLVIPLLWVAAWWSLRPIEALAKEVRELEEHNRELLNPATTRELTSLVRNLNRLLKSERERYDKYRTTLTDLTHSLKTPLXXLQXXLRSLRSEKMSVSDAEPVMLEQISRISQQIGYYLHRASMRGGTLLSRELHPVAPLLDNLTSALNKVYQRKGVNISLDISPEISFVGEQNDFVEVMGNVLDNACKYCLEFVEISARQTDEHLYIVVEDDGPGIPLSKREVIFDRGQRVDTLRPGQGVGLAVAREITEQYEGKIVAGESMLGGARMEVIFGRQHSAPKDE

Whole data set: some 140,000 sequences, median “enrichment ratio after two sorts for PhoP signalling” near 0, cut for the highest 2% near 11. The sample holds the highest values, similar sequences and a random draw of the others, so the mix is not that of the screen.

In this experiment the parent is B1. Nature of the experiment: enrichment ratio after two sorts for PhoP signalling (ratio (wild type AVST 3.29)); higher = more functional. The following applies: with PhoP (E. coli).
In the case of WRRM, the enrichment ratio is ≤ 0.25.
In the case of YYVL, the enrichment ratio is ≤ 0.25.
With IENI, the enrichment ratio was ≤ 0.25.
With GVPH, the enrichment ratio was ≤ 0.25.
The value for PCMW was ≤ 0.25; that for GSWF was ≤ 0.25; that for HSKP was ≤ 0.25.
Turning to WEQY, the enrichment ratio was ≤ 0.25.
Take IRFS: the enrichment ratio was ≤ 0.25.
As for SLVT, the enrichment ratio was determined as 0.291.
With SFLY, the enrichment ratio is 0.911.
For SQVT, the enrichment ratio was determined as 5.85.
As for SEVT, the enrichment ratio worked out at 16.8.
Under SPLS stands ≤ 0.25.
In the case of SELY, the enrichment ratio was 11.4.
The value for MEVT was 27.6; that for QEVT was ≤ 0.25.
Under KYLS stands ≤ 0.25.
Under NEVT stands ≤ 0.25.
For KYLY, the enrichment ratio is ≤ 0.25.
On to SELS, for which the enrichment ratio was found to be 20.9.
Under PENI stands ≤ 0.25; under PNLE, ≤ 0.25.
Turning to DQCP, the enrichment ratio was ≤ 0.25.
Under HGEI stands ≤ 0.25; under SWKP, ≤ 0.25; under WESM, ≤ 0.25.
The value for STAA was 4.26; that for SEET was 6.48.
Turning to SEAA, the enrichment ratio stood at 14.3.
The value for SPLD was ≤ 0.25; that for STLY was 13.1; that for SELD was 14.
For KYLD, the enrichment ratio is ≤ 0.25.
As for SEAT, the enrichment ratio was 13.6.
The value for YTLY was 1.95; that for SENT was 2.04; that for SEAD was 5.48.
Consider SPLY, for which the enrichment ratio was ≤ 0.25.
As to DWIM, the enrichment ratio is ≤ 0.25.
Consider NPSS, for which the enrichment ratio is ≤ 0.25.
The value for FFHH was 0.731; that for TYSH was 1.78; that for NQDR was ≤ 0.25.
With LYHC, the enrichment ratio is ≤ 0.25.
With YVNL, the enrichment ratio was ≤ 0.25.
Regarding RKNY, the enrichment ratio was ≤ 0.25.
The value for MNMF was ≤ 0.25; that for FCKG was ≤ 0.25.
The value for HKNH was ≤ 0.25.
The value for MKCC was ≤ 0.25; that for HKCC was ≤ 0.25; that for HKNI was ≤ 0.25.
In the case of ANCC, the enrichment ratio is 0.324.
Under TKNI stands 13.3; under HNCC, ≤ 0.25; under HNNH, ≤ 0.25.
Under TKNH stands 11.4; under AKCC, 15.2.
TKNW: the enrichment ratio is ≤ 0.25.
The value for TKCC was 13.1; that for KKAH was ≤ 0.25; that for LSQM was ≤ 0.25.
Under NLVR stands ≤ 0.25; under SGPQ, ≤ 0.25; under FWSM, ≤ 0.25.
As to VAFK, the enrichment ratio was ≤ 0.25.
Take MYIN: the enrichment ratio was ≤ 0.25.
For EPPF, the enrichment ratio was ≤ 0.25.
Under IMLD stands ≤ 0.25; under HKNM, ≤ 0.25.
Take KKNM: the enrichment ratio was ≤ 0.25.
The value for NQCC was ≤ 0.25.
Under TKNM stands 31.9; under AQCC, 32.6; under EQCC, ≤ 0.25.
Take YTTI: the enrichment ratio was ≤ 0.25.
Regarding TTTA, the enrichment ratio was 5.71.
The value for ITTI was ≤ 0.25; that for GVTI was 4.7; that for GTTI was 13.5.
The value for TTTI was 22.1; that for PPTP was ≤ 0.25; that for GGSI was 12.3.
As for NISI, the enrichment ratio is ≤ 0.25.
Under GSTG stands ≤ 0.25; under GQSI, ≤ 0.25.
As for RGSI, the enrichment ratio was ≤ 0.25.
In the case of GSSI, the enrichment ratio stood at 14.1.
The value for TGSI was 19.6; that for GSSK was ≤ 0.25.
Under NGSI stands ≤ 0.25; under MYCI, ≤ 0.25.
Under LDCF stands ≤ 0.25; under DHSM, ≤ 0.25; under YTII, ≤ 0.25.
On to GYII, for which the enrichment ratio was 0.285.
Under GNII stands 8.44; under GCII, 18.2.
GTII: the enrichment ratio came out at 13.8.
The value for GGII was 1.19; that for TMAM was 26.9; that for HAAK was ≤ 0.25.
In the case of KMNM, the enrichment ratio was ≤ 0.25.
Under KMAM stands ≤ 0.25.
Regarding KMAN, the enrichment ratio is ≤ 0.25.
Under TMPM stands ≤ 0.25; under NMAK, ≤ 0.25; under TMAK, 16.1.
As for TMNM, the enrichment ratio came out at 35.
Under DMAN stands ≤ 0.25.
The value for TMIM was ≤ 0.25.
As to TMAN, the enrichment ratio was found to be 18.9.
The value for HYTR was ≤ 0.25; that for LWGW was ≤ 0.25; that for NTYY was ≤ 0.25.
Under YIFC stands ≤ 0.25.
Under CVCM stands ≤ 0.25; under TMTM, 17.1; under TMGM, 3.21.
In the case of TMWM, the enrichment ratio was ≤ 0.25.
The value for TWYG was ≤ 0.25.
Consider QIGF, for which the enrichment ratio is 12.5.
QPGF: the enrichment ratio was ≤ 0.25.
Consider FFFF, for which the enrichment ratio was ≤ 0.25.
The value for QGFA was 1.27; that for QIHF was ≤ 0.25; that for QEGF was ≤ 0.25.
FFGF: the enrichment ratio is ≤ 0.25.
Under QGFF stands 13.9; under QGGF, 18.4; under LRWS, ≤ 0.25.
Under ITEW stands ≤ 0.25.
As to ELKD, the enrichment ratio is ≤ 0.25.
Regarding HCGH, the enrichment ratio is ≤ 0.25.
The value for NAPY was ≤ 0.25.
The value for CIWI was ≤ 0.25; that for CIMV was 12.9; that for CIFA was ≤ 0.25.
With CICV, the enrichment ratio worked out at 0.57.
CITI: the enrichment ratio was ≤ 0.25.
For CITA, the enrichment ratio was found to be 12.4.
In the case of TNDF, the enrichment ratio was ≤ 0.25.
Under YDRL stands ≤ 0.25; under VIWT, ≤ 0.25; under WDYR, ≤ 0.25.
Under GTGM stands 6.32.
In the case of GDCG, the enrichment ratio is ≤ 0.25.
Under RIRE stands ≤ 0.25; under QTNS, 0.432.
The value for QTNL was 10.8; that for QTDS was 8.33.
As for QGDH, the enrichment ratio was ≤ 0.25.
